Screening data: PubChem BioAssay, National Center for Advancing Translational Sciences (NCATS)
PINK1 modulator: modulators of PINK1 expression; 410,000 tested, 0.2% active; Potency, µM (doses to about 76.6 µM), without a hit: at the highest dose activation (PINK1 increase), usual class: activators; AID 624263; PINK1 immunofluorescence, high-content cytometry, 24 h; active = well fitted activation curve with a large enough effect; inconclusive = small, poorly fitted or top-dose-only effect; cell line not stated here; note: % of control where 0% means no effect; nearly all actives have a fitted effect of over 65% in size
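Decision-based qHTS: stable cells, 24 h exposure to five compound concentrations, CCCP as control. Fixed cells stained for PINK1 plus nuclear, mitochondrial and cell markers, cytometer read.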
Vif-APOBEC3F blk: blocks the Vif interaction with APOBEC3F; HeLa A3F-eYFP + Vif (tagged APOBEC3F with the HIV-1 protein that degrades it), YFP fluorescence increase; Potency, µM (series often up to 46.1 µM), for inactives: top-dose activity, negative = active; 390,000 tested, 0.2% active; note: % of control where 0% means no effect; nearly all actives have a fitted effect of over 65% in size
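Fluorescence increase (Ex 488/Em 500-530) after overnight compound treatment at 37 deg C flags inhibition of Vif-driven A3F-eYFP loss in stable HeLa A3F-eYFP/Vif cells seeded overnight beforehand.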
FUS suppressor: FUS proteinopathy suppression in yeast; S. cerevisiae FUS-expressing, growth rescue, OD600, 24 h; Potency, µM (top dose mostly 76.6 µM), hits mostly activators; 390,000 tested, 0.24% active; AID 1347120;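 note: plate controls were DMSO vehicle for no effect and reference control for full effect; nearly all actives have a fitted effect of over 55% in size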
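Quantitative HTS measuring growth restoration of FUS-toxic yeast. Galactose-induced cells (OD 0.005) were exposed 24hr at 30C to compounds at several concentrations, then absorbance at 600 nm was recorded.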
Vif-APOBEC3G blk: Vif-A3G binding inhibition | Q9HC16 | HeLa A3G-eYFP + Vif (tagged APOBEC3G with the HIV-1 protein that degrades it), YFP fluorescence, overnight | Potency, µM (highest dose often 46.1 µM), inactives show at the top dose activity, negative = active, usual class: inhibitors | 410,000 tested, 0.076% active | AID 602310; note: % is set by controls: 0 for no effect and ±100 for the full control effect; nearly all actives have a fitted effect of over 60% in size
Target sequence (Q9HC16 whole entry, looked up): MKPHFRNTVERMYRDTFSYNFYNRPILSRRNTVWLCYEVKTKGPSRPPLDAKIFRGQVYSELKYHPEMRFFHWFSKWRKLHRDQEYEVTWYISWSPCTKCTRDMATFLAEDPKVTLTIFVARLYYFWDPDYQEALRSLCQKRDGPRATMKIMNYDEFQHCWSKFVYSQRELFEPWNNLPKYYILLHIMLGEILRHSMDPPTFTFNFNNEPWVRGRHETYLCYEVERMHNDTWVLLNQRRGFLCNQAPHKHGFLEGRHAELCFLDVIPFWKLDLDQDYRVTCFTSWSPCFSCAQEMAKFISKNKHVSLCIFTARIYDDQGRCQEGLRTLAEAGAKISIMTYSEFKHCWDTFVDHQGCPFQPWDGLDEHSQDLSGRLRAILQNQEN
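Read-out is eYFP fluorescence (Ex 488/Em 500-530) from Vif-expressing HeLa A3G-eYFP cells; more signal means A3G escaped Vif-mediated degradation. Cells plated overnight, compound pinned in, incubated overnight at 37 deg C.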
Glioma ERSR ind: inducers of ER stress response in human glioma cells; U87-MG GRP78 promoter luciferase reporter, 16 h; Potency, µM, for inactives: at the highest dose activation, most hits filed as activators; 420,000 tested, 0.02% active; note: series mostly up to about 76 µM; % of control where 0% means no effect; nearly all actives have a fitted effect of over 35% in size
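Stably transfected U87-MG human glioma cells carrying a GRP78-based luminescent sensor were seeded at 1000 cells/well, pin-dosed with compounds and incubated 16 h. Luciferase reagent was then added, and end-point luminescence was read after 10 min at room temperature.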
Abeta yeast res: A-beta toxicity reversal in yeast. yeast expressing A-beta42, growth rescue, OD600, 48 h; response scale: 0% DMSO, 100% iron-clioquinol control. Potency, µM (highest dose often 46.1 µM), actives largely listed as activators. 410,000 tested, 0.063% active. AID 1347071; note: nearly all actives have a fitted effect of over 55% in size
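Yeast growth medium received pinned compounds, then yeast cells expressing toxic A-beta were added; plates incubated at 30 C for 48 hr. Growth read as absorbance at 600 nm, normalized to DMSO and equimolar FeCl3 plus clioquinol controls.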
The depositor's hits bear a star; i = inactive; ? = inconclusive; . = no result shown; [ ] = another dose, or the depositor's remark. Rows were chosen to be rich in hits. Some 0.69% of all compounds tested hit in one or more screens of this group. Unless noted, calls come from the whole dose curve; as a rule, active = well fitted curve in the direction sought with a large enough effect; inconclusive = small, poorly fitted or top-dose-only effect, or another doubt; inactive = no such curve, though single readings can be large; an effect the other way counts as inactive or inconclusive. Potency is the fitted concentration of half-maximal effect.

SMILES	PINK1 modulator	Vif-APOBEC3F blk	FUS suppressor	Vif-APOBEC3G blk	Glioma ERSR ind	Abeta yeast res
O=C1c2cccc3c(N4CCCCC4)ccc(c23)C(=O)N1c1cccc(O)c1	5%	4µM*	i	?	2%	i
Cc1cnc(SCc2ccccn2)nc1C1CCCN(C(=O)c2cc3ccccc3oc2=O)C1 (stereo not given)	0%	.	.	.	4%	.
NC(=O)[C@H](Cc1cc2ccccc2s1)NC(=O)[C@@H]1CC2(CC(c3cccc(NC(=O)[C@@H]4CCC(=O)N4)c3)=NO2)CN1C(=O)/C=C/Sc1ccccc1 (stereo not given in full)	1%	-3%	28µM*	-8%	-2%	i
N#CC1=C(N)N2C(=C(C#N)C1c1ccc(Br)cc1)Nc1ccccc12 (stereo not given)	?	?	i	-16%	-3%	i
CC(=O)Cc1nsc(NC(=O)c2ccc(-c3cc(Cl)ccc3Cl)o2)n1	7%	-1%	?	?	1%	i
COc1ccccc1-c1ccnc(-n2ncc(C(=O)NCc3cccc(C)n3)c2C)n1	0%	.	.	.	-1%	.
CO[C@H]([C@H](C)/C=C/N(C)C=O)[C@@H](C)C(=O)CC[C@H](C)[C@H](O)[C@H](C)[C@H]1OC(=O)/C=C/C(C)=C/C[C@H](O)C[C@@H]2C=CC[C@@H](C[C@H](OC)[C@@H](C)[C@@H](OC)C[C@@H](OC)[C@@H]1C)O2	.	.	14µM*	.	.	.
CCc1ccc(C(C)NC(=S)NCc2ccc(F)cc2)cc1 (stereo not given)	?	-6%	i	1%	-4%	4.5µM*
COc1cc(=O)n2c(c1C(=O)N(C)Cc1nccs1)CCN(Cc1cc(C)cc(C)c1)CC2	0%	.	.	.	-3%	.
O=C(Nc1ccccc1N1CCCC1)c1cccc(F)c1	-1%	0%	i	1%	-3%	i
S=C1NC(c2ccccc2)=CC(c2ccccc2)N1 (stereo not given)	1%	?	?	-2%	1%	13µM*
COc1ccc(NC(=O)/C=C\C(=O)N(c2ccc(C(C)C)cc2)C(C(=O)NCc2ccco2)c2ccc(C)cc2)cc1 (stereo not given)	1%	1%	4.5µM*	8%	-3%	i
CN(C)c1ccc(CNC(=O)c2cc3cc(S(=O)(=O)N4CCCCC4)ccc3n2C)cc1	1%	-11%	8.9µM*	3%	-2%	i
COc1ccc(C2=Nc3ccccc3N(C(=O)c3ccc(C(F)(F)F)cc3)C2C(=O)NCc2ccccc2)cc1 (stereo not given)	.	.	22µM*	.	.	i
CC1=Nc2ccccc2/C1=C/c1sc(=N)n(-c2nccs2)c1O	?	?	i	13µM*	-18%	i
N#CC(C#N)=C1C=CC=CN1/C(=C\c1ccco1)C(=O)c1ccc(Br)cc1	-1%	?	.	-23%	-15%	i
Cc1ccc(N=C2NC(=O)/C(=C/c3cccn3C)S2)cc1	?	?	i	5µM*	2%	i
S=C(NCC1(c2ccccc2)CCCC1)Nc1ccccc1	0%	1%	i	7%	-1%	5µM*
Cc1ccc2c(c1)sc(-c1ccc(N(C)C)cc1)[n+]2C	?	22µM*	i	?	-6%	i
C/C(=N/Nc1cc(-c2ccccc2)nc(-c2ccccc2)n1)c1ccc(O)cc1	-2%	8%	.	-10%	-9%	i
COCCCn1c(-c2ccco2)nc2ccccc2c1=O	-1%	-7%	i	-2%	-3%	i
O=C(Nc1nc2c(F)cc(F)cc2s1)c1ccc(S(=O)(=O)N2CCc3ccccc32)cc1	16µM*	-1%	i	3%	-5%	i
Cc1cc2cc(C#N)c(SCC(=O)Nc3nonc3C)nc2cc1C	?	10µM*	i	?	1%	i
C=CCc1cccc2cc(C(=O)NCc3cccnc3)c(=O)oc12	.	0%	i	-8%	-6%	i
O=C1NC(c2ccccc2)=C(c2nc3ccccc3s2)C(c2ccc(O)cc2)N1 (stereo not given)	2%[38.3 µM]	5%	35µM*	-21%	-4%	i
SMILES	PINK1 modulator	Vif-APOBEC3F blk	FUS suppressor	Vif-APOBEC3G blk	Glioma ERSR ind	Abeta yeast res
Cc1ccc(C(C)NC(=S)NCc2ccc(F)cc2)c(C)c1 (stereo not given)	?	-8%	.	2%	-5%	?
NC(=O)[C@H](Cc1cc2ccccc2s1)NC(=O)[C@@H]1CC2(CC(c3cccc(NC(=O)[C@@H]4CCC(=O)N4)c3)=NO2)CN1C(=O)c1ccccc1 (stereo not given in full)	2%	-2%	35µM*	1%	1%	i
CCOc1ccc(N(C)c2ccc(/C=C3/SC(=S)NC3=O)cc2)cc1	13%	?	i	?	-2%	i
Cc1cc(C(F)(F)F)c(C#N)c(SCC(=O)Nc2nc3ccccc3s2)n1	?	22µM*	.	?	-4%	i
CCOC(=O)/C(=N/Nc1ccccc1)c1csc(Nc2ccccc2)n1	11µM*	-21%	i	0%	6%	i
Cc1cc(C)nc(/N=C(\N)Nc2ccc(C(C)C)cc2)n1	40µM*	-6%	i	0%	-6%	i
CO[C@H]1[C@H](NC(=O)c2ccncc2)c2ccccc2C12CCN(C(=O)c1ccoc1)CC2	-1%	.	.	.	-2%	.
CCCCCCCCN1C(=O)[C@H](CC(=O)N2CCOCC2)C[C@@]2(C(=O)OCC)CCCC=C12	1%	.	11µM*	.	.	i
CCCCCCC(O)C/C=C\CCCCCCCC(=O)O (stereo not given)	.	.	.	.	-2%	.
COc1cccc(NC(=O)c2sc3nc(C)c(C(=O)Nc4ccc(C)cc4C)c(-c4sccc4C)c3c2N)c1	3%	-3%	i	0%	0%	i
CCCCCCCCN1C(=O)[C@H](CC(=O)N2CCN(C(=O)C3CC3)CC2)C[C@@]2(C(=O)OC)CCCCC=C12	0%	.	?	.	.	i
O=C(NCCN1CCOCC1)c1cnn(-c2nccc(-c3cc4ccccc4o3)n2)c1C1CC1	5%	.	.	.	-4%	.
CCCCNc1c(-c2ccc(OC)c(SC(C)CC)c2)nc2ccc(C)cn12 (stereo not given)	?	0%	?	-18%	-9%	i
O=C(NCCN1Cc2ccccc2OC(c2ccccc2F)C1)c1cncs1 (stereo not given)	0%	.	.	.	-4%	.
COc1cc(=O)n2c(c1C(=O)NC(C)c1ccco1)CCN(Cc1cc3ccccc3o1)CC2 (stereo not given)	0%	.	.	.	-6%	.
O=C(CSc1ccc2ccccc2c1)Nc1ccncc1	13µM*	0%	i	2%	-1%	i
